Experimental data as given in PubChem BioAssay AID1508601 (ICCB-Longwood Screening Facility, Harvard Medical School, 2020).
In all, about 5,700 compounds went through this assay and about 85 (1%) were called active. This is one part of a sample in which actives are shown more often than they occur. No stated cut-off is given here; in the data, active means p53-positive nuclei above about 36% (passing the limit was not always enough); inactive means the rest.

How the values were obtained:
[1] = nuclear p53 accumulation, HPV+ cells – imaging, p53-positive nuclei imaging, 24 h, 48 h (AID 1508601); conditions: 24/48 h
[2] = target: Cellular tumor antigen p53 (Homo sapiens) (UniProt P04637); assay: as above; conditions: 24/48 h, stronger effect = higher value
[3] = measured here: cell number at 24 h, concentration not given here
[4] = measured here: cell number at 48 h, concentration not given here
[5] = measured here: p53 positive nuclei at 24 h, concentration not given here
[6] = measured here: cell number at 24 h, Library stock concentration: 3.33 mM
[7] = measured here: cell number at 24 h, Library stock concentration: 10 mM
[8] = measured here: cell number at 48 h, Library stock concentration: 3.33 mM
[9] = measured here: cell number at 48 h, Library stock concentration: 10 mM
[10] = Library stock concentration: 3.33 mM
[11] = Library stock concentration: 10 mM
[12] = measured here: p53 positive nuclei at 24 h, Library stock concentration: 3.33 mM
[13] = measured here: p53 positive nuclei at 24 h, Library stock concentration: 10 mM

Sequence of Cellular tumor antigen p53 (Homo sapiens) (P04637 whole entry, looked up): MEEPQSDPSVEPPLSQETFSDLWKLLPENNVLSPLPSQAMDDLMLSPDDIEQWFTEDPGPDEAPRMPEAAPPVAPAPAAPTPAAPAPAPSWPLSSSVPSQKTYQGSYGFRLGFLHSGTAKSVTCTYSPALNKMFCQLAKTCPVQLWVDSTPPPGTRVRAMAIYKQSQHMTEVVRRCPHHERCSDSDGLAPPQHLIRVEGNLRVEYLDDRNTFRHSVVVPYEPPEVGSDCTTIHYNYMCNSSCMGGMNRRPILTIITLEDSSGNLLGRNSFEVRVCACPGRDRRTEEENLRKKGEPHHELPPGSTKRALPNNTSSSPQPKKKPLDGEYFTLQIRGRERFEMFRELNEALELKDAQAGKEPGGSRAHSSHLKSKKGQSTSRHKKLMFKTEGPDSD

CCCCC[C@@](C)(O)/C=C/[C@H]1[C@H](O)CC(=O)[C@@H]1C/C=C\CCCC(=O)O
nuclei count, normalised [1, 3]: 101%
nuclei count, normalised [1, 4]: 105%
p53-positive nuclei, normalised ([2]; concentration not given here): -0.0639% (inactive)
p53-positive nuclei, normalised [2, 5]: 0.0947%

CC(C)N(CCCNC(=O)Nc1ccc(C(C)(C)C)cc1)CC1OC(n2cc(Br)c3c(N)ncnc32)C(O)C1O (stereo not given)
nuclei count, normalised ([1]; measured here: cell number at 24 h, Library stock concentration: 80 uM): 105%
nuclei count, normalised ([1]; measured here: cell number at 24 h, Library stock concentration: 400 uM): 101%
nuclei count, normalised ([1]; measured here: cell number at 24 h, Library stock concentration: 2 mM): 103%
nuclei count, normalised [1, 6]: 115%
nuclei count, normalised [1, 7]: 101%
nuclei count, normalised ([1]; measured here: cell number at 48 h, Library stock concentration: 80 uM): 98.8%
nuclei count, normalised ([1]; measured here: cell number at 48 h, Library stock concentration: 400 uM): 96.7%
nuclei count, normalised ([1]; measured here: cell number at 48 h, Library stock concentration: 2 mM): 94.7%
nuclei count, normalised [1, 8]: 110%
nuclei count, normalised [1, 9]: 99.9%
p53-positive nuclei, normalised ([2]; Library stock concentration: 80 uM): -0.0631% (inactive)
p53-positive nuclei, normalised ([2]; Library stock concentration: 400 uM): 0.111% (inactive)
p53-positive nuclei, normalised ([2]; Library stock concentration: 2 mM): 0.291% (inactive)
p53-positive nuclei, normalised [2, 10]: -0.109% (inactive)
p53-positive nuclei, normalised [2, 11]: 0.13% (inactive)
p53-positive nuclei, normalised ([2]; measured here: p53 positive nuclei at 24 h, Library stock concentration: 80 uM): -0.167%
p53-positive nuclei, normalised ([2]; measured here: p53 positive nuclei at 24 h, Library stock concentration: 400 uM): 0.0144%
p53-positive nuclei, normalised ([2]; measured here: p53 positive nuclei at 24 h, Library stock concentration: 2 mM): -0.162%
p53-positive nuclei, normalised [2, 12]: -0.283%
p53-positive nuclei, normalised [2, 13]: -0.163%

CCCC1CC(C(=O)NC(C(C)O)[C@@H]2OC(SC)C(O)C(O)C2O)N(C)C1 (stereo not given in full)
nuclei count, normalised [1, 6]: 101%
nuclei count, normalised [1, 8]: 102%
p53-positive nuclei, normalised [2, 10]: -0.245% (inactive)
p53-positive nuclei, normalised [2, 12]: -0.267%

N#CSc1cc(SC#N)c(N)nc1N
nuclei count, normalised ([1]; measured here: cell number at 24 h, Library stock concentration: 500 nM): 108%
nuclei count, normalised ([1]; measured here: cell number at 24 h, Library stock concentration: 1.5 uM): 116%
nuclei count, normalised ([1]; measured here: cell number at 24 h, Library stock concentration: 4.6 uM): 121%
nuclei count, normalised ([1]; measured here: cell number at 24 h, Library stock concentration: 13.7 uM): 119%
nuclei count, normalised ([1]; measured here: cell number at 24 h, Library stock concentration: 41 uM): 107%
nuclei count, normalised ([1]; measured here: cell number at 24 h, Library stock concentration: 123 uM): 114%
nuclei count, normalised ([1]; measured here: cell number at 24 h, Library stock concentration: 370 uM): 114%
nuclei count, normalised ([1]; measured here: cell number at 24 h, Library stock concentration: 1.111 mM): 107%
nuclei count, normalised [1, 6]: 97.4%
nuclei count, normalised ([1]; measured here: cell number at 24 h, Library stock concentration: 3.333 mM): 84.8%
nuclei count, normalised [1, 7]: 45.2%
nuclei count, normalised ([1]; measured here: cell number at 48 h, Library stock concentration: 500 nM): 108%
nuclei count, normalised ([1]; measured here: cell number at 48 h, Library stock concentration: 1.5 uM): 111%
nuclei count, normalised ([1]; measured here: cell number at 48 h, Library stock concentration: 4.6 uM): 118%
nuclei count, normalised ([1]; measured here: cell number at 48 h, Library stock concentration: 13.7 uM): 113%
nuclei count, normalised ([1]; measured here: cell number at 48 h, Library stock concentration: 41 uM): 108%
nuclei count, normalised ([1]; measured here: cell number at 48 h, Library stock concentration: 123 uM): 113%
nuclei count, normalised ([1]; measured here: cell number at 48 h, Library stock concentration: 370 uM): 74.3%
nuclei count, normalised ([1]; measured here: cell number at 48 h, Library stock concentration: 1.111 mM): 74.4%
nuclei count, normalised [1, 8]: 103%
nuclei count, normalised ([1]; measured here: cell number at 48 h, Library stock concentration: 3.333 mM): 62.1%
nuclei count, normalised [1, 9]: 21.8%
p53-positive nuclei, normalised ([2]; Library stock concentration: 500 nM): 0.137% (inactive)
p53-positive nuclei, normalised ([2]; Library stock concentration: 1.5 uM): -0.0213% (inactive)
p53-positive nuclei, normalised ([2]; Library stock concentration: 4.6 uM): -0.102% (inactive)
p53-positive nuclei, normalised ([2]; Library stock concentration: 13.7 uM): 0.047% (inactive)
p53-positive nuclei, normalised ([2]; Library stock concentration: 41 uM): 0.227% (inactive)
p53-positive nuclei, normalised ([2]; Library stock concentration: 123 uM): -0.098% (inactive)
p53-positive nuclei, normalised ([2]; Library stock concentration: 370 uM): 0.164% (inactive)
p53-positive nuclei, normalised ([2]; Library stock concentration: 1.111 mM): 0.121% (inactive)
p53-positive nuclei, normalised [2, 10]: 0.00985% (inactive)
p53-positive nuclei, normalised ([2]; Library stock concentration: 3.333 mM): 0.39% (inactive)
p53-positive nuclei, normalised [2, 11]: 46.6% (active)
p53-positive nuclei, normalised ([2]; measured here: p53 positive nuclei at 24 h, Library stock concentration: 500 nM): 0.00877%
p53-positive nuclei, normalised ([2]; measured here: p53 positive nuclei at 24 h, Library stock concentration: 1.5 uM): -0.00152%
p53-positive nuclei, normalised ([2]; measured here: p53 positive nuclei at 24 h, Library stock concentration: 4.6 uM): 0.0386%
p53-positive nuclei, normalised ([2]; measured here: p53 positive nuclei at 24 h, Library stock concentration: 13.7 uM): -0.00721%
p53-positive nuclei, normalised ([2]; measured here: p53 positive nuclei at 24 h, Library stock concentration: 41 uM): 0.497%
p53-positive nuclei, normalised ([2]; measured here: p53 positive nuclei at 24 h, Library stock concentration: 123 uM): 0.0549%
p53-positive nuclei, normalised ([2]; measured here: p53 positive nuclei at 24 h, Library stock concentration: 370 uM): -0.0579%
p53-positive nuclei, normalised ([2]; measured here: p53 positive nuclei at 24 h, Library stock concentration: 1.111 mM): 0.00745%
p53-positive nuclei, normalised [2, 12]: -0.237%
p53-positive nuclei, normalised ([2]; measured here: p53 positive nuclei at 24 h, Library stock concentration: 3.333 mM): 0.112%
p53-positive nuclei, normalised [2, 13]: 76.7%

CC/C=C\C/C=C\C/C=C\C/C=C\C/C=C\CCCCCC(=O)O
nuclei count, normalised [1, 3]: 100%
nuclei count, normalised [1, 4]: 102%
p53-positive nuclei, normalised ([2]; concentration not given here): 0.209% (inactive)
p53-positive nuclei, normalised [2, 5]: -0.0279%

CC(Oc1ccc2c(c1)OCO2)C(=O)N(Cc1nccn1C)C(C)C (stereo not given)
nuclei count, normalised [1, 3]: 101%
nuclei count, normalised [1, 4]: 109%
p53-positive nuclei, normalised ([2]; concentration not given here): -0.128% (inactive)
p53-positive nuclei, normalised [2, 5]: 0.148%
